Test results taken from PubChem BioAssay (Tox21).
Where “and” joins values, the source holds several entries; their conditions need not be identical. Equal entries are not always repeated. Inconclusive results are not listed. Entries that show only a call come without a potency. Calls of active or inactive are those of the source. Unless noted, calls follow the shape of the dose curve; as a rule, active = well fitted activation curve with a large enough effect in the repeat runs; inconclusive = weak or mixed curves; inactive = no such curve, though single readings can be large or run the other way. Starred links: 1 amine or outer side, 2 acyl side, 3 side chain; linkers in the order of their positions; H or OH if unused. Positions of bridges follow the written chain, without caps; N, C: chain ends. Non-standard residues stand in square brackets, D forms with d. Residues, ends and D or L forms follow the SMILES beside them. Chains are numbered I, II in the order given. Actinocin(9to1) = Cc1c2oc3c(C)ccc(C(=O)[*:1])c3nc-2c(C(=O)[*:2])c(N)c1=O; NMeV = CN[C@H](C(=O)O)C(C)C; Sar = CNCC(=O)O
Also: nearly all actives have a fitted effect of over 15% in size.
Potency is read from the fitted curve at half-maximal effect.

Assay: qHTS assay for small molecule agonists of the p53 signaling pathway (AID 651631; calls by dose curve)
Details: HCT-116 p53RE-bla reporter, beta-lactamase FRET ratio, 16 h; series mostly up to 73.3 µM
Outline: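 Agonist mode screen using a stably integrated beta-lactamase gene under p53 response elements in HCT-116 cells. Compound exposure lasts 16 h at 37 °C; fluorescence intensity is measured following 2 h FRET substrate loading.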
With `Cc1scc2c1N(C(=O)CN1CCN(C)CC1)c1ccccc1NC2=O` the Potency was “inactive”. With `CCN(CC)C(=O)Nc1ccc(OCC(O)CNC(C)(C)C)c(C(C)=O)c1` (stereo not drawn) the Potency was “inactive”. With `CC[C@H]1CN2CCc3cc(OC)c(OC)cc3[C@@H]2C[C@@H]1C[C@H]1NCCc2cc(OC)c(OC)cc21` the Potency was 38.7 nM (active). With `OCCOCCN1CCN(C(c2ccccc2)c2ccc(Cl)cc2)CC1` (stereo not drawn) the Potency was “inactive”. With `Cc1cc(C(C)(C)C)c(O)c(C(C)(C)C)c1` the Potency was “inactive”. In the case of `CC(=O)CC(C)=O`, the Potency is reported as “inactive”. For `NC(Cc1ccc(Cl)cc1)C(=O)O` (stereo not drawn), the Potency was “inactive”. For `CC1=C(C=O)C(C)(C)CC=C1`, the Potency was “inactive”. For `CCCCOCCOC(=O)c1ccccc1C(=O)OCCOCCCC`, the Potency was “inactive”. In the case of `CCCCC/C=C/CC1CC(=O)OC1=O` (stereo not drawn), the Potency is reported as “inactive”. In the case of `O=C(O)c1cn(-c2ccc(F)cc2)c2cc(N3CCNCC3)c(F)cc2c1=O`, the Potency is reported as “inactive”. For `C=C(C)C(=O)O`, the Potency was “inactive”. With `CC(C(O)c1ccc(O)cc1)N1CCC(Cc2ccccc2)CC1` (stereo not drawn) the Potency was “inactive”. With `Cc1c2oc3c(C)ccc(C(=O)N[C@@H]4C(=O)N[C@H](C(C)C)C(=O)N5CCC[C@H]5C(=O)N(C)CC(=O)N(C)[C@@H](C(C)C)C(=O)O[C@@H]4C)c3nc-2c(C(=O)N[C@@H]2C(=O)N[C@H](C(C)C)C(=O)N3CCC[C@H]3C(=O)N(C)CC(=O)N(C)[C@@H](C(C)C)C(=O)O[C@@H]2C)c(N)c1=O` (I: T[dV]P[Sar][NMeV] / II: T[dV]P[Sar][NMeV]; ester I:1-I:C, II:1-II:C; linker I:N-II:N via Actinocin(9to1)) the Potency was 5.3 nM (active) and 2.7 nM (active). For `C=CS(=O)(=O)O`, the Potency was “inactive”. In the case of `O=c1n(CC2CO2)c(=O)n(CC2CO2)c(=O)n1CC1CO1` (stereo not drawn), the Potency is reported as 13.3 µM (active) and 8.58 µM (active) and 8.63 µM (active).

Assay: qHTS assay for small molecules that induce genotoxicity in human embryonic kidney cells expressing luciferase-tagged ATAD5 (AID 651632)
Details: HEK293T ATAD5-luciferase induction, 16 h; series mostly up to 83.3 µM
Outline: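 Luminescence read-out: after 16 hr compound exposure at 37C, ATAD5-luciferase HEK293T cells received Amplite, 30 min RT, then CCD imaging. A rise in signal marks genotoxic stress.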
In the case of `CC1=CC(=O)c2ccccc2C1=O`, the Potency is reported as “inactive”. In the case of `CCc1ccc(C(c2ccc(CC)cc2)C(Cl)Cl)cc1`, the Potency is reported as “inactive”. With `NCCO` the Potency was “inactive”. With `COc1cc(C(=S)N2CCOCC2)ccc1O` the Potency was “inactive”. With `Cc1cc(Cc2cc(C)cc(C(C)(C)C)c2O)c(O)c(C(C)(C)C)c1` the Potency was “inactive”. In the case of `Nc1cc(S(=O)(=O)O)cc2cc(S(=O)(=O)O)cc(O)c12`, the Potency is reported as “inactive”. For `Cc1cc(C2(c3cc(C)c(O)cc3C)OS(=O)(=O)c3ccccc32)c(C)cc1O`, the Potency was “inactive”. For `CC(=O)N[C@@H](CS)C(=O)O`, the Potency was “inactive”. For `CC[C@@H](N)CO`, the Potency was “inactive”. In the case of `COC(=O)[C@H]1[C@H]2C[C@@H]3c4[nH]c5cc(OC)ccc5c4CCN3C[C@H]2C[C@@H](OC(=O)c2cc(OC)c(OC)c(OC)c2)[C@@H]1OC`, the Potency is reported as “inactive”. For `CC(C)(C)c1ccccc1`, the Potency was “inactive”. In the case of `Cc1ccnc2c1NC(=O)c1cccnc1N2C1CC1`, the Potency is reported as “inactive”. With `CCOC(=O)C(C)C(C)=O` (stereo not drawn) the Potency was “inactive”. With `O=Cc1ccc(Cl)cc1` the Potency was “inactive”. In the case of `O=S(=O)(O)c1ccc2nc(-c3ccccc3)[nH]c2c1`, the Potency is reported as “inactive”. With `CCN(CC)c1ccc2c(C)cc(=O)oc2c1` the Potency was “inactive”. With `CC(=O)C1=C(C)[C@@H]2C[C@@]3(C1)[C@H](C)CC[C@H]3C2(C)C` the Potency was “inactive”. For `CCCC(=O)c1ccccc1`, the Potency was “inactive”. In the case of `COC(c1ccccc1)(c1ccccc1)[C@H](Oc1nc(C)cc(C)n1)C(=O)O`, the Potency is reported as “inactive”. For `Cc1cccc2n[nH]nc12`, the Potency was “inactive”. In the case of `Oc1c(Cl)cc(Cl)c(Cl)c1Cc1c(O)c(Cl)cc(Cl)c1Cl`, the Potency is reported as “inactive”. With `Cc1scc2c1N(C(=O)CN1CCN(C)CC1)c1ccccc1NC2=O` the Potency was “inactive”. In the case of `CCN(CC)C(=O)Nc1ccc(OCC(O)CNC(C)(C)C)c(C(C)=O)c1` (stereo not drawn), the Potency is reported as “inactive”. In the case of `CC[C@H]1CN2CCc3cc(OC)c(OC)cc3[C@@H]2C[C@@H]1C[C@H]1NCCc2cc(OC)c(OC)cc21`, the Potency is reported as “inactive”. For `OCCOCCN1CCN(C(c2ccccc2)c2ccc(Cl)cc2)CC1` (stereo not drawn), the Potency was “inactive”. In the case of `Cc1cc(C(C)(C)C)c(O)c(C(C)(C)C)c1`, the Potency is reported as “inactive”. With `CC(=O)CC(C)=O` the Potency was “inactive”. For `NC(Cc1ccc(Cl)cc1)C(=O)O` (stereo not drawn), the Potency was “inactive”. With `CC1=C(C=O)C(C)(C)CC=C1` the Potency was “inactive”. In the case of `CCCCOCCOC(=O)c1ccccc1C(=O)OCCOCCCC`, the Potency is reported as “inactive”. With `CCCCC/C=C/CC1CC(=O)OC1=O` (stereo not drawn) the Potency was “inactive”. In the case of `O=C(O)c1cn(-c2ccc(F)cc2)c2cc(N3CCNCC3)c(F)cc2c1=O`, the Potency is reported as “inactive”. In the case of `C=C(C)C(=O)O`, the Potency is reported as “inactive”. For `CC(C(O)c1ccc(O)cc1)N1CCC(Cc2ccccc2)CC1` (stereo not drawn), the Potency was “inactive”. For `Cc1c2oc3c(C)ccc(C(=O)N[C@@H]4C(=O)N[C@H](C(C)C)C(=O)N5CCC[C@H]5C(=O)N(C)CC(=O)N(C)[C@@H](C(C)C)C(=O)O[C@@H]4C)c3nc-2c(C(=O)N[C@@H]2C(=O)N[C@H](C(C)C)C(=O)N3CCC[C@H]3C(=O)N(C)CC(=O)N(C)[C@@H](C(C)C)C(=O)O[C@@H]2C)c(N)c1=O` (I: T[dV]P[Sar][NMeV] / II: T[dV]P[Sar][NMeV]; ester I:1-I:C, II:1-II:C; linker I:N-II:N via Actinocin(9to1)), the Potency was “inactive”. In the case of `C=CS(=O)(=O)O`, the Potency is reported as “inactive”. For `O=c1n(CC2CO2)c(=O)n(CC2CO2)c(=O)n1CC1CO1` (stereo not drawn), the Potency was 23.7 µM (active) and 24.2 µM (active) and 54.5 µM (active).
